Laboratory results as given in PubChem BioAssay AID1159580 (chemical genetic matrix, 2015).
The whole screen tested about 5,500 compounds, of which about 2,000 (36%) were called active. Another 18% or so got no clear call; they are omitted. No stated cut-off is given here; in the data, active means normalized growth mostly below about 0.91 (no sharp cut-off); inconclusive means no clear call, values can overlap the other calls; inactive means mostly above about 0.92. The list shows a part of the results.

Assay: chemical genetic growth profiling, strain panel (AID 1159580);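 further: tested at 20 µM; growth read once vehicle control cultures reached saturation at 30 °C; 1 = growth at the plate median or of vehicle wells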
Conditions: growth OD

Measured: normalized growth

Cc1c(N(C)C)c(=O)n(-c2ccccc2)n1C
inactive: S. cerevisiae deletion strains, locus YKL009W, strain mrt4, stronger effect = lower value 0.984 | S. cerevisiae deletion strains, locus YKL068W, stronger effect = lower value 0.991 | S. cerevisiae deletion strains, locus YKL085W, strain MDH1 (second series), stronger effect = lower value 0.985 | S. cerevisiae deletion strains, locus YKL085W, strain MDH1, stronger effect = lower value 0.985 | S. cerevisiae deletion strains, locus YKL160W, strain elf1, stronger effect = lower value 0.988 | S. cerevisiae deletion strains, locus YKL190W, strain CNB1, stronger effect = lower value 0.988 | S. cerevisiae deletion strains, locus YKR001C, strain vps1, stronger effect = lower value 1 | S. cerevisiae deletion strains, locus YKR026C, strain gcn3, stronger effect = lower value 0.992 | S. cerevisiae deletion strains, locus YKR091W, strain srl3, stronger effect = lower value 0.976 | S. cerevisiae deletion strains, locus YLL001W, strain dnm1, stronger effect = lower value 0.972 | S. cerevisiae deletion strains, locus YLL026W, stronger effect = lower value 0.973 | S. cerevisiae deletion strains, locus YLL041C, strain sdh2, stronger effect = lower value 0.992 | S. cerevisiae deletion strains, locus YLR027C, strain aat2, stronger effect = lower value 0.97 | S. cerevisiae deletion strains, locus YLR039C, strain RIC1, stronger effect = lower value 0.983 | S. cerevisiae deletion strains, locus YLR058C, strain SHM2, stronger effect = lower value 0.997 | S. cerevisiae deletion strains, locus YLR102C, strain apc9, stronger effect = lower value 0.992 | S. cerevisiae deletion strains, locus YLR113W, strain HOG1, stronger effect = lower value 1.03 | S. cerevisiae deletion strains, locus YLR221C, strain rsa3, stronger effect = lower value 1.06 | S. cerevisiae deletion strains, locus YLR258W, strain gsy2, stronger effect = lower value 0.985 | S. cerevisiae deletion strains, locus YLR262C, strain YPT6 (second series), stronger effect = lower value 0.971 | S. cerevisiae deletion strains, locus YLR262C, strain YPT6, stronger effect = lower value 0.972 | S. cerevisiae deletion strains, locus YLR268W, strain sec22, stronger effect = lower value 0.963 | S. cerevisiae deletion strains, locus YLR320W, strain mms22, stronger effect = lower value 0.994 | S. cerevisiae deletion strains, locus YLR330W, strain CHS5, stronger effect = lower value 0.989 | S. cerevisiae deletion strains, locus YLR342W, strain FKS1 (second series), stronger effect = lower value 1.05 | S. cerevisiae deletion strains, locus YLR342W, strain FKS1, stronger effect = lower value 0.961 | S. cerevisiae deletion strains, locus YLR357W, strain rsc2, stronger effect = lower value 0.935 | S. cerevisiae deletion strains, locus YLR370C, strain arc18, stronger effect = lower value 0.984 | S. cerevisiae deletion strains, locus YLR371W, strain rom2, stronger effect = lower value 0.991 | S. cerevisiae deletion strains, locus YLR384C, strain iki3, stronger effect = lower value 0.991 | S. cerevisiae deletion strains, locus YLR418C, strain cdc73, stronger effect = lower value 1.03 | S. cerevisiae deletion strains, locus YML016C, strain PPZ1, stronger effect = lower value 1 | S. cerevisiae deletion strains, locus YML032C, strain rad52, stronger effect = lower value 0.967 | S. cerevisiae deletion strains, locus YML120C, strain ndi1, stronger effect = lower value 0.993 | S. cerevisiae deletion strains, locus YML124C, strain tub3, stronger effect = lower value 0.997 | S. cerevisiae deletion strains, locus YMR058W, strain fet3, stronger effect = lower value 1.01 | S. cerevisiae deletion strains, locus YMR078C, strain ctf18, stronger effect = lower value 0.985 | S. cerevisiae deletion strains, locus YMR125W, strain sto1, stronger effect = lower value 0.989 | S. cerevisiae deletion strains, locus YMR129W, stronger effect = lower value 0.991 | S. cerevisiae deletion strains, locus YMR205C, strain PFK2, stronger effect = lower value 0.991 | S. cerevisiae deletion strains, locus YMR223W, strain ubp8, stronger effect = lower value 1.02 | S. cerevisiae deletion strains, locus YMR231W, strain pep5, stronger effect = lower value 0.978 | S. cerevisiae deletion strains, locus YMR263W, strain SAP30, stronger effect = lower value 0.989 | S. cerevisiae deletion strains, locus YMR307W, strain GAS1, stronger effect = lower value 1.08 | S. cerevisiae deletion strains, locus YNL067W, strain RPL9B, stronger effect = lower value 0.978 | S. cerevisiae deletion strains, locus YNL071W, strain lat1, stronger effect = lower value 1 | S. cerevisiae deletion strains, locus YNL128W, strain TEP1, stronger effect = lower value 0.983 | S. cerevisiae deletion strains, locus YNL153C, strain GIM3, stronger effect = lower value 0.985 | S. cerevisiae deletion strains, locus YNL183C, strain NPR1, stronger effect = lower value 0.988 | S. cerevisiae deletion strains, locus YNL209W, strain ssb2, stronger effect = lower value 1.01 | S. cerevisiae deletion strains, locus YNL233W, strain BNI4, stronger effect = lower value 0.986 | S. cerevisiae deletion strains, locus YNL248C, strain rpa49, stronger effect = lower value 1 | S. cerevisiae deletion strains, locus YNL250W, strain rad50, stronger effect = lower value 0.972 | S. cerevisiae deletion strains, locus YNL271C, strain bni1, stronger effect = lower value 0.966 | S. cerevisiae deletion strains, locus YNL298W, strain CLA4, stronger effect = lower value 1 | S. cerevisiae deletion strains, locus YNL307C, strain MCK1, stronger effect = lower value 0.996 | S. cerevisiae deletion strains, locus YNL322C, strain KRE1 (second series), stronger effect = lower value 0.975 | S. cerevisiae deletion strains, locus YNL322C, strain KRE1, stronger effect = lower value 0.991 | S. cerevisiae deletion strains, locus YNR049C, strain mso1, stronger effect = lower value 0.996 | S. cerevisiae deletion strains, locus YNR052C, strain pop2, stronger effect = lower value 0.993 | S. cerevisiae deletion strains, locus YOL006C, strain TOP1, stronger effect = lower value 0.978 | S. cerevisiae deletion strains, locus YOL012C, strain htz1 2 | S. cerevisiae deletion strains, locus YOL147C, strain pex11, stronger effect = lower value 0.985 | S. cerevisiae deletion strains, locus YOR001W, strain rrp6, stronger effect = lower value 0.971 | S. cerevisiae deletion strains, locus YOR061W, strain CKA2, stronger effect = lower value 0.995 | S. cerevisiae deletion strains, locus YOR069W, strain VPS5, stronger effect = lower value 1 | S. cerevisiae deletion strains, locus YOR070C, strain gyp1, stronger effect = lower value 0.999 | S. cerevisiae deletion strains, locus YOR080W, strain dia2, stronger effect = lower value 0.98 | S. cerevisiae deletion strains, locus YOR083W, strain WHI5, stronger effect = lower value 0.956 | S. cerevisiae deletion strains, locus YOR106W, strain vam3, stronger effect = lower value 0.988 | S. cerevisiae deletion strains, locus YOR136W, strain idh2, stronger effect = lower value 1 | S. cerevisiae deletion strains, locus YOR144C, strain elg1, stronger effect = lower value 0.992 | S. cerevisiae deletion strains, locus YOR184W, strain ser1, stronger effect = lower value 1.01 | S. cerevisiae deletion strains, locus YOR231W, strain MKK1, stronger effect = lower value 0.992 | S. cerevisiae deletion strains, locus YOR265W, strain rbl2, stronger effect = lower value 0.998 | S. cerevisiae deletion strains, locus YOR270C, strain vph1, stronger effect = lower value 1.04 | S. cerevisiae deletion strains, locus YOR290C, strain snf2, stronger effect = lower value 0.996 | S. cerevisiae deletion strains, locus YOR316C, strain cot1, stronger effect = lower value 0.998 | S. cerevisiae deletion strains, locus YPL051W, strain arl3, stronger effect = lower value 0.992 | S. cerevisiae deletion strains, locus YPL055C, strain LGE1, stronger effect = lower value 1 | S. cerevisiae deletion strains, locus YPL078C, strain atp4, stronger effect = lower value 0.98 | S. cerevisiae deletion strains, locus YPL106C, strain sse1, stronger effect = lower value 0.974 | S. cerevisiae deletion strains, locus YPL240C, strain hsp82, stronger effect = lower value 0.99 | S. cerevisiae deletion strains, locus YPL241C, strain CIN2, stronger effect = lower value 0.996 | S. cerevisiae deletion strains, locus YPL256C, strain CLN2, stronger effect = lower value 1.02 | S. cerevisiae deletion strains, locus YPR119W, strain clb2, stronger effect = lower value 0.994 | S. cerevisiae deletion strains, locus YPR141C, strain kar3, stronger effect = lower value 0.966 | S. cerevisiae deletion strains, locus YPR163C, strain tif3, stronger effect = lower value 0.976 | S. cerevisiae deletion strains, locus YPR167C, strain met16, stronger effect = lower value 0.989 | S. cerevisiae deletion strains, strain wtn01, stronger effect = lower value 0.997 | S. cerevisiae strains, strain wild type, stronger effect = lower value 0.995
